Results published in PubChem BioAssay (Tox21).
Results filed as inconclusive are left out. Entries that show only a call come without a potency. Values without a mark were called inactive. The source made the active and inactive calls. Unless noted, calls come from the whole dose curve; as a rule, active = well fitted curve in the direction sought with a large enough effect in the repeat runs; inconclusive = weak or mixed curves; inactive = no such curve, though single readings can be large; an effect the other way counts as inactive or inconclusive.

Tests used:
[1] = qHTS assay to identify small molecule agonists of the RXR signaling pathway - cell viability counter screen (AID 1159529);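 note: HEK 293T cells carrying an RXR-alpha UAS beta-lactamase reporter; series mostly up to about 77 µM; nearly all actives have a fitted effect of over 50% in size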
How it was run: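 Counter screen: CellTiter-Glo luminescence. Cells: RXR-alpha-UAS-bla HEK 293T. Medium: 2% charcoal-stripped FBS. Treatment: 16 h, 37 C. Reagent incubation: 30 min, RT.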

[2] = qHTS assay to identify small molecule antagonists of the retinoid acid receptor (RAR) signaling pathway - cell viability counter screen (AID 1159551); note: nearly all actives have a fitted effect of over 35% in size
How it was run: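 Cytotoxicity counter screen: ATP content quantified by CellTiter-Glo luminescence in C3RL4 cells treated 6 hr at 37 C with compound and retinol (1 uM final). Cells plated at 1,000/well and cultured overnight before dosing.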

[3] = qHTS assay to identify small molecule antagonists of the retinoic acid receptor (RAR) signaling pathway (AID 1159552; note: nearly all actives have a fitted effect of over 50% in size; note: potency is the fitted concentration of half-maximal effect)
How it was run: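 Antagonism of retinol-induced RARE reporter activity was measured in C3RL4 cells. Exposure to compounds and 1 uM final retinol lasted 6 hr at 37 C, with luminescence as endpoint.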

[4] = qHTS assay to identify small molecule agonists of the retinoic acid receptor (RAR) signaling pathway (AID 1159553)
How it was run: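 Luminescence was measured 30 min after luciferase reagent addition at room temperature. Before that, C3RL4 reporter cells (1,000 per well, plated overnight) were treated with compound for 6 hr at 37 C and 5% CO2.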

[5] = qHTS assay to identify small molecule antagonists of the estrogen related receptor (ERR) signaling pathway - cell viability counter screen (AID 1224818);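 note: series mostly up to about 46 µM; viability measured after 17.5 h of compound exposure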
How it was run: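 Cytotoxicity counter screen: fluorescence from CellTiter-Fluor, added after 17.5 h compound exposure at 37 C and read 30 min later. ERR cell line seeded at 2,000 cells/well, preincubated 6 h before dosing.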

[6] = qHTS assay to identify small molecule agonists of the estrogen related receptor (ERR) signaling pathway (AID 1224820)
How it was run: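 An ERR cell line provided by NTP was seeded at 2,000 cells per well and allowed to settle for 6 h before compounds in DMSO were added. After 18 h at 37 C, luciferase activity was measured by One-Glo luminescence.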

[7] = system: estrogen-related receptor alpha (ERRalpha) with PGC-1alpha coactivator, human; assay: qHTS assay to identify small molecule antagonists of the estrogen related receptor signaling pathway with the pleiotropic PPARgamma coactivator (PGC) (AID 1224821; calls by dose curve;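 note: series mostly up to about 46 µM; lower luminescence signal means antagonism of PGC/ERR signalling; nearly all actives have a fitted effect of over 50% in size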)
How it was run: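 A PGC/ERR cell line supplied by NTP is seeded, allowed 6 h at 37 C, and treated with test compounds in DMSO for 18 h. Signal is then measured as luciferase luminescence using One-Glo.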

[8] = qHTS assay to identify small molecule agonists of the estrogen related receptor signaling pathway with the pleiotropic PPARgamma coactivator (PGC) (AID 1224823)
How it was run: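 Compounds dissolved in DMSO are added by pin tool to PGC/ERR cells that have settled for 6 h, and incubation continues 18 h at 37 C. Reporter output is measured as One-Glo luminescence.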

[9] = molecular target: Luciferin 4-monooxygenase (Photinus pyralis) (UniProt P08659); assay: qHTS assay to identify small molecule inhibitors of firefly luciferase (AID 1224835); note: nearly all actives have a fitted effect of over 25% in size; note: potency is the fitted concentration of half-maximal effect
How it was run: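 Quantitative HTS format; KM concentrations of both substrates. Purified P. pyralis FLuc activity quantified from luminescence images.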

[10] = qHTS assay to identify small molecule agonists of the constitutive androstane receptor (CAR) signaling pathway - cell viability counter screen (AID 1224836); note: series mostly up to about 92 µM; nearly all actives have a fitted effect of over 45% in size
How it was run: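 Double-stable HepG2 hepatoma cells (hCAR plus CYP2B6-2.2kb) are treated for 23 h at 37 C with test compounds in 15-point concentration series. PK11195 at 0.75 uM final is co-added. Cell viability is quantified by CellTiter-Fluor.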

[11] = qHTS assay to identify small molecule antagonists of the constitutive androstane receptor (CAR) signaling pathway - cell viability counter screen (AID 1224837); note: series mostly up to about 92 µM; nearly all actives have a fitted effect of over 45% in size
How it was run: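 Cytotoxicity counter-screen: CellTiter-Fluor fluorescence after 23 h compound exposure (15-point qHTS) in double-stable HepG2-CYP2B6-hCAR cells, with 50 nM CITCO added.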

[12] = molecular target: Nuclear receptor subfamily 1 group I member 3 (Homo sapiens) (UniProt Q14994); assay: qHTS assay to identify small molecule antagonists of the constitutive androstane receptor (CAR) signaling pathway (AID 1224838);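 note: HepG2 cells stably expressing hCAR with CYP2B6 luciferase reporter stimulated by CITCO; nearly all actives have a fitted effect of over 40% in size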
How it was run: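 Antagonism measured as luciferase signal (ONE-Glo, 30 min, room temperature) in CAR-stimulated cells: HepG2-CYP2B6-hCAR double-stable line exposed 24 hr at 37 C to compound in a 15-point series plus 50 nM CITCO.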

[13] = molecular target: Nuclear receptor subfamily 1 group I member 3 (Homo sapiens) (UniProt Q14994); assay: qHTS assay to identify small molecule agonists of the constitutive androstane receptor (CAR) signaling pathway (AID 1224839);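 note: HepG2 cells stably carrying human CAR and a CYP2B6 luciferase reporter; series mostly up to about 92 µM; nearly all actives have a fitted effect of over 15% in size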
How it was run: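 Readout: firefly luciferase luminescence via ONE-Glo. System: HepG2 double-stable for hCAR and CYP2B6-2.2kb. Conditions: 15-point compound titration, PK11195 at 0.75 uM final, 24 h incubation.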

[14] = qHTS assay to identify small molecule antagonists of the estrogen related receptor signaling pathway with the pleiotropic PPARgamma coactivator (PGC) from Tox21 10K library - cell viability counter screen (AID 1224840; active = well fitted cell-killing curve with a large enough effect in the repeat runs, not every such curve was filed as active; note: nearly all actives have a fitted effect of over 40% in size)
How it was run: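 Counter-screen for cytotoxicity: after 17.5 h compound exposure at 37 C, CellTiter-Fluor reagent added to PGC/ERR cells for 30 min and fluorescence read. Cells were seeded at 2,000 per well 6 h before dosing.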

[15] = qHTS assay to identify small molecule antagonists of the estrogen related receptor signaling pathway with the pleiotropic PPARgamma coactivator (PGC) from Tox21 10K library (AID 1224841; call rule not given here; note: actives are mostly falling curves and most rising ones were filed inactive; nearly all actives have a fitted effect of over 50% in size; note: potency is the fitted concentration of half-maximal effect)
How it was run: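 Luminescence (One-Glo, 30 min at room temperature) after 18 h compound treatment at 37 C of PGC/ERR reporter cells plated at 2,000 cells/well and settled 6 h beforehand.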

[16] = qHTS assay to identify small molecule agonists of the estrogen related receptor signaling pathway with the pleiotropic PPARgamma coactivator (PGC) from Tox21 10K library (AID 1224842); note: nearly all actives have a fitted effect of over 15% in size
How it was run: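 PGC/ERR reporter cells (NTP line) were seeded 2,000 per well, rested 6 h at 37 C/5% CO2, then pin-dosed with compounds in DMSO for 18 h at 37 C; luciferase read by One-Glo luminescence after 30 min at room temperature.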

[17] = qHTS assay to identify small molecule antagonists of the estrogen related receptor (ERR) signaling pathway from Tox21 library - cell viability counter screen (AID 1224834); note: nearly all actives have a fitted effect of over 30% in size; note: potency is the fitted concentration of half-maximal effect
How it was run: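 CellTiter-Fluor fluorescence, read after 30 min at 37 C, measures viability of ERR cells. Cells plated at 2,000/well and incubated 6 h before pin-tool compound addition, then exposed 17.5 hours at 37 C.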

[18] = molecular target: Thyrotropin receptor (Homo sapiens) (UniProt P16473); assay: qHTS assay to identify small molecule agonists of the thyroid stimulating hormone receptor (TSHR) signaling pathway (AID 1224843; calls by dose curve; note: nearly all actives have a fitted effect of over 45% in size)
How it was run: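 Compounds are titrated over 15 concentrations, in triplicate, onto TSHR-HEK293 cells seeded at 800/well. Plates sit 30 min at room temperature before cAMP-d2 and anti-cAMP cryptate are added; signal is read after a further hour.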

[19] = qHTS assay to identify small molecule antagonists of the estrogen related receptor (ERR) signaling pathway (AID 1224819)
How it was run: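 LOPAC library screened for antagonism as reduced One-Glo luminescence in ERR reporter cells (2,000/well). Compounds were added after 6 h pre-incubation and left 18 h at 37C; reading followed a 30 min room-temperature reagent step.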

[20] = qHTS assay to identify small molecule antagonists of the estrogen related receptor signaling pathway with the pleiotropic PPARgamma coactivator (PGC) cell viability counter screen (AID 1224822; note: series mostly up to about 46 µM)
How it was run: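 Viability counter-screen read by fluorescence intensity after 30 min with CellTiter-Fluor at 37 C; PGC/ERR reporter cells were exposed to compounds for 17.5 h at 37 C following a 6 h preincubation.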

Luciferin 4-monooxygenase (Photinus pyralis), sequence (P08659 whole entry, looked up): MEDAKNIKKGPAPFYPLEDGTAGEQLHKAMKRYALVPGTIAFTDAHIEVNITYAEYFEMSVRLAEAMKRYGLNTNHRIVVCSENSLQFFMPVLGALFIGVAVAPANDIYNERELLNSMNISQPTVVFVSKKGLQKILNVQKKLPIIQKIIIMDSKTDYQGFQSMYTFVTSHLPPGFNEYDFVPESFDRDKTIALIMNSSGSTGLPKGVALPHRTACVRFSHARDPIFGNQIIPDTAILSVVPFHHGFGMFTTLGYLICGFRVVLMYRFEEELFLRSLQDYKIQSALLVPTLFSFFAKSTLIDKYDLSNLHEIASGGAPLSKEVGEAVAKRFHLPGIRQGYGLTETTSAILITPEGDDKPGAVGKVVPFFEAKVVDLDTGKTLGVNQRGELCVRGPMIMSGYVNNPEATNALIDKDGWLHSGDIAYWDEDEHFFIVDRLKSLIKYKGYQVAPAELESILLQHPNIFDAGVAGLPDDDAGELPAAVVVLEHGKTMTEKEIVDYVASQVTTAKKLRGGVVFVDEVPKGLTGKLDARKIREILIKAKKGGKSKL
Nuclear receptor subfamily 1 group I member 3 (Homo sapiens), sequence (Q14994 whole entry, looked up): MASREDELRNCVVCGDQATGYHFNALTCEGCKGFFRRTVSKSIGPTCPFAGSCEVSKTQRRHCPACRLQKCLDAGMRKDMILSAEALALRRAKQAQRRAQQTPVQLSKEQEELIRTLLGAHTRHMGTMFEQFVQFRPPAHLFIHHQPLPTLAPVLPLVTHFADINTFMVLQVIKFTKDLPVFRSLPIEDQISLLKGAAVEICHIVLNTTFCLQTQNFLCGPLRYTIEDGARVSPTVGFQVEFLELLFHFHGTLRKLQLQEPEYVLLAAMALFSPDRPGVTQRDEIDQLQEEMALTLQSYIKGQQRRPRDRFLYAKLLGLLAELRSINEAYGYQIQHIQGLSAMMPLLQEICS
Thyrotropin receptor (Homo sapiens), sequence (P16473 whole entry, looked up): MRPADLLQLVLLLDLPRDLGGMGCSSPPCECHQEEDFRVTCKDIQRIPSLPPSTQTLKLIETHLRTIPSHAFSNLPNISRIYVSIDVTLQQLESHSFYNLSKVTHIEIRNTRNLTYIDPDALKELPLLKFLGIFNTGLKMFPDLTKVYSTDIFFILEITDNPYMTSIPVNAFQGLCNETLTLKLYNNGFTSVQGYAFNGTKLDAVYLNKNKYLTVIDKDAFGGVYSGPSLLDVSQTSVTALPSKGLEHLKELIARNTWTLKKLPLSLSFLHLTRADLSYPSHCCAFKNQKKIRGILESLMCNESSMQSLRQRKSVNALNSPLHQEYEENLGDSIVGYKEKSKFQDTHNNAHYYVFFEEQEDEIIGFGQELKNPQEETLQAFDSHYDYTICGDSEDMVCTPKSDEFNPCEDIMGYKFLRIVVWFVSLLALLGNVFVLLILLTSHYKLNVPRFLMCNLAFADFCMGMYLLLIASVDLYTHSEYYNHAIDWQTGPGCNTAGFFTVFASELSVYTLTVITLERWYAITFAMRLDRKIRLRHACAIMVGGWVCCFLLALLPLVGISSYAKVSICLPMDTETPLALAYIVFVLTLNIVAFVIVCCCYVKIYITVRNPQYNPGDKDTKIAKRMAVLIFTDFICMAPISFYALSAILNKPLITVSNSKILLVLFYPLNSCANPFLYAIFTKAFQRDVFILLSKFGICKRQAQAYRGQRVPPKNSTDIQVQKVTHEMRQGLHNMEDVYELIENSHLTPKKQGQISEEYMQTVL

Compound | Potency [1] | Potency [2] | Potency [3] | Potency [4] | Potency [5] | outcome [6] | Potency [7] | outcome [8] | Potency [9] | Potency [10] | Potency [11] | Potency [12] | Potency [13] | Potency [14] | Potency [15] | Potency [16] | Potency [17] | Potency [18] | Potency [19] | Potency [20]
CCCC1O[C@@H]2C[C@H]3[C@@H]4CCC5=CC(=O)C=C[C@]5(C)[C@H]4[C@@H](O)C[C@]3(C)[C@]2(C(=O)CO)O1 (some centres not stated) | inactive | inactive | 48.6 µM (active) | inactive | inactive | inactive | inactive | inactive | inactive | inactive | inactive | inactive | inactive | inactive | 48.6 µM (active) | inactive | – | – | – | –
CCN(C(=O)c1cc(C)cc(OC[C@H](C)Nc2ccncc2)c1)C(C)C | inactive | inactive | inactive | inactive | – | – | – | – | inactive | inactive | inactive | inactive | – | inactive | – | – | inactive | inactive | – | –
CCCCCCCCCCC=O | inactive | inactive | inactive | inactive | – | – | – | – | inactive | inactive | inactive | – | – | inactive | inactive | inactive | inactive | inactive | – | –
CSc1ccc(C(=O)c2[nH]c(=O)[nH]c2C)cc1 | inactive | inactive | inactive | inactive | inactive | – | – | – | inactive | inactive | inactive | – | inactive | inactive | – | – | inactive | – | inactive | inactive
Cc1cc2c(cc1C(F)(F)F)N(C(=O)Nc1ccc(Oc3cccnc3C)nc1)CC2 | inactive | inactive | inactive | inactive | – | – | – | – | inactive | inactive | inactive | inactive | inactive | – | 7.81 µM (active) | inactive | 15.6 µM (active) | – | – | –
C1CCCC1 | inactive | inactive | inactive | inactive | – | – | – | – | inactive | inactive | inactive | – | inactive | inactive | inactive | inactive | inactive | inactive | – | –
CC(C)(C)c1ccc(C(=O)O)cc1 | inactive | inactive | inactive | inactive | – | – | – | – | 35.6 µM (active) | inactive | inactive | – | – | inactive | – | – | inactive | inactive | – | –
CSc1cnc(C)cn1 | inactive | inactive | inactive | inactive | – | – | – | – | inactive | inactive | inactive | – | – | inactive | – | – | inactive | inactive | – | –
